High-throughput results from PubChem.
A selection: hits, their analogues and other compounds. The true share with any hit is near 19%.
TGFb inhibitor – inhibitors of TGF-b signaling | 410,000 compounds, 1.2% hits | HepG2 CAGA-GFP TGF-b/SMAD3 reporter, GFP fluorescence, 18 h; TGF-beta stimulated, 500 pg/mL final | AID 588855 | Potency, µM (series often up to 46.1 µM), without a hit: at the highest dose activity, negative = inhibition, hits mostly inhibitors; also: potency is read from the fitted curve at half-maximal effect; % is scaled to controls: 0 for no effect and ±100 for the full control effect; nearly all actives have a fitted effect of over 65% in size
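HEPG2 CAGA-GFP, 1000 cells/well; 2 h settle, 37 C; cpd via pin tool; TGF-b 500 pg/mL final; 18 h, 37 C; GFP imaging ex488/em500-530; %Activity normalised to -TGF-b and +DMSO controls; CRC fit, curve class.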
TDP1 block – inhibitors of human tyrosyl-DNA phosphodiesterase TDP1 | Potency, µM (highest dose often 130 µM), without a hit: at the top dose activity change, negative = inhibition, actives largely listed as inhibitors | 350,000 compounds, 0.28% hits | recombinant TDP1, AlphaScreen DNA substrate cleavage; also: potency is read from the fitted curve at half-maximal effect; % is scaled to controls: 0 for no effect and ±100 for the full control effect; nearly all actives have a fitted effect of over 40% in size
Target sequence (Q9NUW8 whole entry, looked up): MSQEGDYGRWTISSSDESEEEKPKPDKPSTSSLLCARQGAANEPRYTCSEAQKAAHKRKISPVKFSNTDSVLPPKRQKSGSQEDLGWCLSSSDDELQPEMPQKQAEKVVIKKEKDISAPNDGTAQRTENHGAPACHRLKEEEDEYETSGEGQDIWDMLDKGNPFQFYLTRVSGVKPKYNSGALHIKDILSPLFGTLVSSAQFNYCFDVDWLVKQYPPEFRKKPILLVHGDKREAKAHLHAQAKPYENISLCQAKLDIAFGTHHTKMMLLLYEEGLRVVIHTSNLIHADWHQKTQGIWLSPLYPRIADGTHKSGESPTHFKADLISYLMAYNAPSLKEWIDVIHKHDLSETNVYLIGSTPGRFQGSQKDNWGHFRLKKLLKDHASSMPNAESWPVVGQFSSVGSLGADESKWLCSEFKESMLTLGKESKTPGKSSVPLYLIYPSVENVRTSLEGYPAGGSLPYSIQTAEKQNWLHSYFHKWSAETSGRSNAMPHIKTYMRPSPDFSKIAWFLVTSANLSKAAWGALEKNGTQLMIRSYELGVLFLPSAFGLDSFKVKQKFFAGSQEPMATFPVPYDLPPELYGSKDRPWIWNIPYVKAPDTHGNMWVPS
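Enzyme-compound mixtures sat 15 min at room temperature, followed by a 5 min reaction with 15 nM final substrate and 10 min with AlphaScreen beads. Recombinant human Tdp1 was used at 1 nM final.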
TDP1 cell CPT – DT40-hTDP1 cell growth loss with CPT; Potency, µM (series often up to 46.2 µM), inactives show at the highest dose activity change, negative = growth inhibition, hits mostly inhibitors; 420,000 compounds, 12% hits; chicken DT40 Tdp1-/-;hTDP1 cells + 20 nM CPT, ATP luminescence, 48 h; also: potency is read from the fitted curve at half-maximal effect; % is scaled to controls: 0 for no effect and ±100 for the full control effect; nearly all actives have a fitted effect of over 55% in size
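Chicken DT40 Tdp1-/- cells stably complemented with human TDP1 were seeded at 400 cells/well in medium containing 20 nM camptothecin, exposed to pin-transferred compounds, and grown at 37 °C for at least 48 hr. Viability was read as ATP luminescence.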
IL-1B inflam inh – inflammasome signaling inhibition, IL-1 beta readout; THP-1 LPS/ATP IL-1B secretion, AlphaLISA, 16 h; active compounds read low; activity change, % at 57.5 µM; 360,000 compounds, 4.7% hits; AID 743279; in the data active = activity change below about -50%; inconclusive = mostly about -30% to -49%; also: % is scaled to controls: 0 for no effect and ±100 for the full control effect
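Secreted IL-1B measured by AlphaLISA bead assay after 16 h compound exposure of THP-1 cells; compounds (final up to 57.5 uM) added 1 h before LPS (250 ng/mL) and ATP (1.25 mM) stimulation; lower signal means less secretion.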
HepG2 viability – counter-screen for TGF-b inhibitors: cytotoxicity in HepG2 cells. HepG2 CAGA-GFP viability, ATP luminescence, 18 h. Potency, µM (doses to about 46.1 µM), inactives show top-dose activity change, negative = cytotoxicity, usual class: cytotoxic. 410,000 compounds, 0.76% hits. AID 588856; also: potency is read from the fitted curve at half-maximal effect
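HepG2 CAGA-GFP cells (1000/well, DMEM with 1% FBS) received compound, then TGF-beta at 500 pg/mL final, and were incubated 18 hours at 37 degrees C. Viability was read by CellTiter-Glo luminescence. Media-only wells were set as complete cell-killing and DMSO as no toxicity.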
TDP1 cell noCPT – qHTS for Inhibitors of human tyrosyl-DNA phosphodiesterase 1 (TDP1): qHTS in cells in absence of CPT | DT40 Tdp1-/- hTDP1 cells, no CPT, ATP luminescence, 48 h | Potency, µM (highest dose often 46.2 µM), inactives show at the highest dose activity change, negative = growth inhibition, actives largely listed as inhibitors | 420,000 compounds, 15% hits | AID 686978, 2013; also: potency is read from the fitted curve at half-maximal effect; % is scaled to controls: 0 for no effect and ±100 for the full control effect; nearly all actives have a fitted effect of over 55% in size
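DT40 Tdp1-/-;hTDP1 cells, no CPT (DMSO vehicle only), 400 cells/well; compounds pin-transferred; ≥48 hr, 37 °C; CellTiter-Glo 30 min RT dark, luminescence read.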
An asterisk follows results filed as active; i = inactive; ? = inconclusive; . = no result shown; ! = not confirmed by another sample; [ ] = remark or other dose. Unless noted, calls follow the shape of the dose curve; as a rule, active = well fitted curve in the direction sought with a large enough effect; inconclusive = small, poorly fitted or top-dose-only effect, or another doubt; inactive = no such curve, though single readings can be large; an effect the other way counts as inactive or inconclusive.

SMILES | TGFb inhibitor | TDP1 block | TDP1 cell CPT | IL-1B inflam inh | HepG2 viability | TDP1 cell noCPT
CCN(C(=O)COC(=O)/C=C/c1ccccc1Cl)c1c(N)n(Cc2ccccc2)c(=O)[nH]c1=O | -2% | -10% | ? | -13 | 1% | ?
O=C(O)CCC1CCCC1 | . | 6% | . | . | . | .
COc1ccc2c(c1)OC[C@H]1[C@H]2N2C(=O)c3cc(Cl)ccc3NC(=O)[C@@]2(C)[C@H]1c1ccccc1 | -3% | 3% | ? | ? | -22% | ?
CCc1nc2c(OCc3ccccc3C)cccn2c1N(C)C(=O)CC(C)C | -3% | . | 21µM* | 1 | -19% | 18µM*
COC(=O)c1nnn(-c2nonc2N)c1COc1ccc(C=O)cc1OC | ? | 5% | 15µM* | 4 | -46% | 9.2µM*
O=C1[C@H](Cc2ccccc2)NCC=CC[C@@H](c2ccc(Cl)cc2)N1Cc1ccc(Cl)cc1 | ? | . | ? | -60* | -91% | ?
CCCCCN(C(=O)CCC(=O)OCc1cccc(C)c1)c1c(N)n(CCCC)c(=O)[nH]c1=O | 15% | . | 21µM* | -1 | -1% | ?
Cc1cccc(CNC(=O)c2cnn(-c3nccc(-c4cccs4)n3)c2C2CC2)n1 | . | . | 5% | . | . | -17%
Cc1ccc(CN2CCOCCS2(=O)=O)cc1 | 7% | . | -25% | . | 23% | ?
NC(=O)[C@H]1CC2(CC(c3cccc(NC(=O)COc4ccc(Cl)cc4)c3)=NO2)CN1C(=O)Cc1ccc([N+](=O)[O-])cc1 (some centres undefined) | ? | 9% | 13µM* | ? | -12% | 16µM*
O=c1cc(CSc2nnc(Nc3ccccc3F)s2)nc2sccn12 | -21% | 5% | ? | -9 | -15% | 23µM*
Cc1nc2ccccc2c2nc3ccccc3n12 | -8% | 3% | ? | -6 | -2% | 21µM*
COc1ccccc1-c1nc(-c2ccccc2)nc(N2CCN(C)CC2)c1C#N | -16% | 0% | -17% | -52* | -24% | ?
CCn1c(SCC(=O)N2CCCC2)nnc1-c1ccco1 | 5% | 9% | 22% | -5 | -1% | -18%
O=C1C2=CC[C@H]3C(=O)N(C[C@@H]4CCCO4)C(=O)[C@@H]3[C@@H]2[C@H](O)[C@@H]2O[C@H]12 | . | -7%[21 µM] | . | . | . | .
CC(OC(=O)Cc1ccccc1F)C(=O)Nc1ccc(Cl)cn1 (centres undefined) | -25% | . | -21% | 8 | -3% | 1%
CCOc1ccc2c(c1)OC(c1ccc(OC)cc1)(C(F)(F)F)NC2=O (centres undefined) | ? | 3% | 3.3µM* | -29 | -17% | 3.3µM*
NC(=O)CSC1=N/C(=C\c2ccco2)C(=O)N1c1ccc(OC(F)F)cc1 | 11% | -2% | ? | -9 | 50% | 13µM*
Cc1ccc(-c2n[nH]c(=S)n2Cc2ccccc2)cc1 | -23% | 2% | -28% | -11 | 1% | -22%
COCc1ccc(C(=O)N2CCCC(N3CCN(c4ccccc4C)CC3)C2)s1 (centres undefined) | -4% | 5% | 15µM* | -15 | -15% | ?
Cc1cccc2c1N(CCOc1ccc(C(C)(C)C)cc1)C(=O)C2=O | 14% | -2% | 2.9µM* | -7 | 5% | 4.1µM*
O=C(O)c1ccc(S(=O)(=O)N2CCN(c3ccccn3)CC2)cc1 | -4% | 5% | 0% | 18 | -7% | -14%
COc1ccc(-c2nc3cnc(OCc4ccccc4)nc3n(CCC#N)c2=O)cc1 | . | . | 16% | . | . | 20%
CC(C)Nc1nc(NCc2ccccc2)c2sccc2n1 | ? | . | 9.2µM* | -101* | -21% | 18µM*
COc1cccc(Cn2c(=O)c(-c3ccc(F)cc3)nc3cnc(OC)nc32)c1 | . | . | 6% | . | . | 1%
SMILES | TGFb inhibitor | TDP1 block | TDP1 cell CPT | IL-1B inflam inh | HepG2 viability | TDP1 cell noCPT
O=C1/C(=C\c2cccs2)SC(=S)N1C1CCS(=O)(=O)C1 (centres undefined) | 3% | 6% | ? | ? | -8% | ?
COCCN(C(=O)COC(=O)/C=C/c1ccc(C)o1)c1c(N)n(Cc2ccccc2)c(=O)[nH]c1=O | -2% | 4% | -7% | i | 3% | -24%
NC(=O)c1nsc(C(=O)N(CC(=O)NC2CCCCC2)Cc2ccc3c(c2)OCO3)c1N | 21% | 0% | ? | . | 25% | ?
CC(C)CN(C(=O)c1cccc(S(=O)(=O)N2CCN(c3ccc(F)cc3)CC2)c1)C1CCS(=O)(=O)C1 (centres undefined) | 1% | -10% | ? | -1 | 8% | ?
CC1CCN(CC[S-])CC1.O.O.[Cl][Pt] | ? | . | 1.3µM* | . | -75% | 1.6µM*
COc1ccc2sc(-c3ccccc3OC)c(C#Cc3cncn3C)c2c1 | ? | 10% | ? | -21 | -91% | ?
CCc1nc2c(OCc3cccc(Cl)c3)cccn2c1N(C)C(=O)C1CC1 | 1% | . | 16µM* | -21 | -19% | ?
CS(=O)(=O)N1CCc2cc(C(=O)NCc3ccccc3)ccc21 | ? | 5% | -8% | . | 5% | -26%
Cc1ncc(CO)c2c1Oc1nc(-c3ccc(Cl)cc3)nc(SCC(=O)N3CCCCC3)c1C2 | 0% | 0% | ? | . | 1% | 16µM*
COc1cc(/C=C2/SC(=O)NC2=O)ccc1OC(=O)c1ccco1 | 7% | 4% | 16µM* | -22 | -4% | 16µM*
C=C(C)COc1ccc(-c2[nH]ncc2Oc2ccc(OC)cc2)c(O)c1 | ? | . | ? | -14 | -96% | ?
Cc1cccc(N2CCN(C(=O)Cn3nc(Cc4cccnc4)c4ccccc4c3=O)CC2)c1C | ? | 9% | 13µM* | . | -37% | 8.2µM*
COc1ccc(-n2c(=O)c(-c3cccs3)nc3cncnc32)cc1 | . | . | 9% | . | . | 12%
CC(O)(c1ccc(F)c(F)c1)c1nc(-c2ccc(F)c(Cl)c2)cs1 (centres undefined) | ? | . | ? | -18 | -105% | ?
Cc1ccc(C(c2nnnn2Cc2ccccc2)N2CCN(Cc3ccccc3)CC2)cc1 (centres undefined) | 0% | 7% | ? | ? | -1% | 16µM*
